In PubChem BioAssay (NCATS):
“And” between values parts separate entries of the source, which are not always exact repeats. Identical values can stand only once. A number with no mark means an inactive call. Records with an inconclusive call do not appear. Entries that show only a call come without a potency. The source made the active and inactive calls. Unless noted, how the calls were made is not given here.

Legend:
[1] = biological target: Nuclear receptor subfamily 1 group I member 2 (Rattus norvegicus) (UniProt Q9R1A7); assay: qHTS assay for small molecule activators of the rat pregnane X receptor (rPXR) signaling pathway (AID 651751); conditions: rPXR reporter cells, luciferase (One-Glo), 24 h
Chain of Nuclear receptor subfamily 1 group I member 2 (Rattus norvegicus) (Q9R1A7 whole entry, looked up): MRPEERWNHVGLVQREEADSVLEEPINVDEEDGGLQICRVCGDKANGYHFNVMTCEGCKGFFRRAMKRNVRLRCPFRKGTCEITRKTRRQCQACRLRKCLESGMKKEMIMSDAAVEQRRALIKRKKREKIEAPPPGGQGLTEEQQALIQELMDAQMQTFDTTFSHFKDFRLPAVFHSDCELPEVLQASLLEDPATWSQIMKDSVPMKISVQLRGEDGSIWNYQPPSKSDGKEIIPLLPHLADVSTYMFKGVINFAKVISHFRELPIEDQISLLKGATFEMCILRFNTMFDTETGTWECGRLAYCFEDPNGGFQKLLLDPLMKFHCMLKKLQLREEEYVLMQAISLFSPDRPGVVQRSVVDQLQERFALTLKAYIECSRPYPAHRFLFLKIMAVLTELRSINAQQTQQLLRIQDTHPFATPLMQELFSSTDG

[2] = system: astro; assay: Drug repurposing screens with cells derived from glioblastoma tumor samples (AID 1345199; active means well fitted inhibition curve with a large enough effect; further: nearly all actives have a fitted effect of over 40% in size); conditions: viability, ATP luminescence, 48 h; series mostly up to 45.9 µM
In short: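 Four patient lines of CD133+ GBM neurospheres were screened at several concentrations; hits were retested in those lines plus three slower-growing GBM lines, using 48-hour treatment and ATP-based viability.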

[3] = qHTS assay for small molecule activators of the human pregnane X receptor (PXR) signaling pathway (AID 720659); conditions: DPX-2 HepG2 CYP3A4-luciferase, 24 h; series mostly up to 92.3 µM

For `CNC(=O)Oc1cccc2ccccc12`, the max response [1] was 5.05% and 2.44%.
For `Oc1c(Br)cc(Br)cc1Br`, the max response [1] was 8.69% and -3.29%.
For `COC(=O)C1=CCCN(C)C1`, the Potency [2] was “inactive”.
In the case of `CC(Cc1ccc2c(c1)OCO2)NO` (configuration not stated), the Potency [2] was “inactive”.
For `CN1C(=O)CN=C(c2ccccc2)c2cc([N+](=O)[O-])ccc21`, the Potency [2] was “inactive”.
For `COP(=S)(OC)Oc1ccc(Sc2ccc(OP(=S)(OC)OC)cc2)cc1`, the max response [1] was 1.29% and the outcome [3] was “inactive”.
